Only some compounds are listed: those with a hit (about 19% of all), similar ones and a draw of the others.
HT1080 IDH1KD tx = kills HT-1080 cells with IDH1 knockdown; HT-1080 IDH1 knockdown viability, ATP luminescence, 48 h; Potency, µM (highest dose often 46.1 µM), inactives show at the top dose activity, negative = toxicity, usual class: cytotoxic; hit rate 2% among 360,000;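 note: potency is the fitted concentration of half-maximal effect; 0% = DMSO wells and -100% = cell-free medium wells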
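HT-1080-IDH1KD cells (IDH1 knocked down), 750/well in RPMI with 5% FBS, treated with compound 48 h at 37 degrees C. Viability by CellTiter-Glo luminescence, normalised to DMSO and no-cell wells; concentration-response curves classed.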
DT40 TDP1 CPT = growth inhibition of DT40 Tdp1-/-;hTDP1 cells with camptothecin (screen for TDP1 inhibitors); chicken DT40 Tdp1-/-;hTDP1 cells + 20 nM CPT, ATP luminescence, 48 h; Potency, µM (series often up to 46.2 µM), for the others: at the top dose activity change, negative = growth inhibition, hits mostly inhibitors; AID 686979; hit rate 12% among 420,000; note: potency is the fitted concentration of half-maximal effect; nearly all actives have a fitted effect of over 55% in size
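Chicken DT40 Tdp1-/- cells stably complemented with human TDP1 were seeded at 400 cells/well in medium containing 20 nM camptothecin, exposed to pin-transferred compounds, and grown at 37 °C for at least 48 hr. Viability was read as ATP luminescence.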
HT1080NT lethal = kills 2HG-producing HT-1080-NT fibrosarcoma cells. hit rate 1.6% among 360,000. AID 686970. Potency, µM (titrated, usually from 46.1 µM), for inactives: at the top dose activity, negative = less viability, most hits filed as cytotoxic. HT-1080-NT fibrosarcoma viability, CellTiter-Glo ATP luminescence, 48 h;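 note: NT is the 2HG producing partner of a matched IDH1 knockdown line; potency is the fitted concentration of half-maximal effect; 0% = DMSO-treated cells and -100% = media-only wells without cells; nearly all actives have a fitted effect of over 55% in size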
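Viability of the 2HG-overproducing fibrosarcoma line after 48 hours of compound exposure at 37 degrees C was determined by luminescence with CellTiter-Glo, and concentration-effect curves were then fitted and categorized.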
DT40 TDP1 no CPT = qHTS for Inhibitors of human tyrosyl-DNA phosphodiesterase 1 (TDP1): qHTS in cells in absence of CPT; hit rate 15% among 420,000; Potency, µM (titrated, usually from 46.2 µM), for inactives: at the highest dose activity change, negative = growth inhibition, most hits filed as inhibitors; DT40 Tdp1-/- hTDP1 cells, no CPT, ATP luminescence, 48 h; note: potency is the fitted concentration of half-maximal effect; nearly all actives have a fitted effect of over 55% in size
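Cells were dispensed at 400 per well, compounds added by pin tool, plates incubated ≥48 hr at 37 °C, then CellTiter-Glo added for 30 min at room temperature before luminescence reading. Line: DT40 Tdp1-/- complemented with hTDP1; camptothecin omitted.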
IL-1B inflam inh = inhibitors of inflammasome signaling (IL-1 beta secretion); THP-1 LPS/ATP IL-1B secretion, AlphaLISA, 16 h; active compounds read low; activity change, % at 57.5 µM; hit rate 4.7% among 360,000; AID 743279; in the data active = activity change below about -50%; inconclusive = mostly about -30% to -49%
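THP-1 cells pretreated 1 hr with compounds (up to 57.5 uM final), then stimulated with LPS (250 ng/mL final) plus ATP (1.25 mM final); secreted IL-1B measured by AlphaLISA after 16 hr, decreased signal indicating inhibition.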
Starred values were filed as active, the others as inactive; ? = inconclusive; nt = no result shown; [ ] = remark or other dose. Unless noted, calls come from the whole dose curve; as a rule, active = well fitted curve in the direction sought with a large enough effect; inconclusive = small, poorly fitted or top-dose-only effect, or another doubt; inactive = no such curve, though single readings can be large; an effect the other way counts as inactive or inconclusive. Unless noted, % is set by controls: 0 for no effect and ±100 for the full control effect.

SMILES	HT1080 IDH1KD tx	DT40 TDP1 CPT	HT1080NT lethal	DT40 TDP1 no CPT	IL-1B inflam inh
CCc1ccc2c(c1)-c1ccccc1S(=O)(=O)N2CC(=O)N1CCC(C)CC1	nt	16µM*	nt	18µM*	nt
Cc1ccc(-n2cc(CN3CCCN(C=O)CC3)c(-c3ccc(F)cc3)n2)cc1	-19%	?	-14%	?	?
NS(=O)(=O)c1ccc(NC(=O)CSc2nc(Nc3ccccc3)nc(N3CCOCC3)n2)cc1	-27%	21µM*	-17%	16µM*	-18
COc1cc(=O)n2c(c1C(=O)N(C)Cc1nonc1C)CCN(Cc1cc(C)ccc1C)CC2	nt	-1%[9.04 µM]	nt	-30%	nt
CCC(=O)Nc1cccc(-c2nc3ccc(C)cc3o2)c1	?	0%	-19%	?	-23
CC(C)CC(=O)NC(=S)NNC(=O)c1ccc([N+](=O)[O-])cc1	-23%	18µM*	-19%	15µM*	33
CCOc1ccc(C(=O)Nc2cc3c(cc2N2CCCC2)n(CC)c(=O)n3CC)cc1OCC	-21%	?	-18%	?	15
CC1CCCN(CC(O)COc2ccc(-c3ccccc3)cc2)C1 (stereo not drawn)	?	?	18µM*	?	?
CCN(CC)C(=S)SCC(=O)NC12CC3CC(CC(C3)C1)C2	-16%	?	-20%	?	?
Cc1ccc2nc(-c3c[nH]c4ccccc34)c(Nc3ccccc3)n2c1	nt	16µM*	nt	?	nt
CC1(C)C2C(Cl)(Cl)C2(C)c2ccccc2N1C=O (stereo not drawn)	0%	20%	14%	-8%	7
CCN(CCCNC(=O)CNC(=O)c1nn(-c2ccc(OC)cc2)c(=O)c2ccccc12)c1cccc(C)c1	-14%	?	-14%	?	-25
CCOc1ccc(CN2CCN(C(=O)c3cccc4ccccc34)CC2)cc1	?	?	?	?	-83*
Cc1noc(C)c1S(=O)(=O)N(CC(=O)NC(C)c1ccccc1)c1ccc(C(C)C)cc1 (stereo not drawn)	-29%	?	-20%	?	-53*
CC1(C)Nc2cccc3c(N=Nc4ccc(N=Nc5ccccc5)c5ccccc45)ccc(c23)N1	nt	?	nt	11µM*	nt
Clc1ccccc1Sc1ccc(-c2ccccn2)s1	1%	18%	2%	-4%	-8
CCn1nc(C)c2c(-c3ccccc3)cc(=O)n(C(C)C(=O)NCCc3ccccc3)c21 (stereo not drawn)	nt	18µM*	nt	?	nt
COCCNC(=O)C(c1ccco1)N(C(=O)Cn1nnc2ccccc21)c1cccc(C)c1C (stereo not drawn)	14%	-7%	14%	?	2
CS(=O)(=O)N1CCCCC1CCN1CCCCC1 (stereo not drawn)	22%	3%	13%	-3%	-11
Cc1ccc(-c2nc3c(C)cccn3c2Nc2ccccc2C)s1	nt	21µM*	nt	?	nt
COc1ccc(C)cc1NC(=O)COC(=O)c1ccc(OCc2ccc(Cl)cc2Cl)c(OC)c1	6%	18µM*	3%	16µM*	0
O=C(CCn1c(=O)[nH]c2ccccc2c1=O)N1CCN(c2cccc(C(F)(F)F)c2)CC1	-3%	16µM*	-1%	18µM*	?
Cc1ccc(-n2ncc3c(N4CCCCCC4)ncnc32)cc1Cl	nt	-28%	nt	-12%	nt
CCOC(=O)c1c(Oc2ccc(C(=O)OC)cc2)nnc(-c2ccccc2)c1-c1ccccc1	nt	16µM*	nt	23µM*	nt
O=C(OCc1cn([C@@H]2CN(C(=O)C3CCCCC3)[C@@H](c3ccccc3)C[C@H]2O)nn1)c1ccccc1	14%	0%	5%	?	9
C=CCn1c(Oc2cc(C)ccc2C)nc2c1c(=O)n(C)c(=O)n2C	1%	15µM*	?	16µM*	-1

Bioassay records from PubChem BioAssay.
